# Compound activity as filed in PubChem.
# Pf growth 96h: Primary qHTS for delayed death inhibitors of the malarial parasite plastid, 96 hour incubation | P. falciparum luciferase reporter growth, 96 h | 320,000 tested, 6.9% active | Potency, µM (top dose mostly 28.7 µM), usual class: inhibitors
#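 Infected RBCs, 2% Hct / 0.05% parasitemia final; luciferase-reporter P. falciparum; cpd 96 h, 37 C, 5% CO2; luciferase detection reagent; luminescence.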
# LmPK inh: qHTS Assay for Inhibitors of Leishmania Mexicana Pyruvate Kinase (LmPK). Q27686. purified LmPK, Kinase-Glo ATP luminescence, 1 h. Potency, µM (doses to about 57.5 µM), hits mostly inhibitors. 290,000 tested, 0.37% active. AID 1721, 2009
# Target sequence (Q27686 whole entry, looked up): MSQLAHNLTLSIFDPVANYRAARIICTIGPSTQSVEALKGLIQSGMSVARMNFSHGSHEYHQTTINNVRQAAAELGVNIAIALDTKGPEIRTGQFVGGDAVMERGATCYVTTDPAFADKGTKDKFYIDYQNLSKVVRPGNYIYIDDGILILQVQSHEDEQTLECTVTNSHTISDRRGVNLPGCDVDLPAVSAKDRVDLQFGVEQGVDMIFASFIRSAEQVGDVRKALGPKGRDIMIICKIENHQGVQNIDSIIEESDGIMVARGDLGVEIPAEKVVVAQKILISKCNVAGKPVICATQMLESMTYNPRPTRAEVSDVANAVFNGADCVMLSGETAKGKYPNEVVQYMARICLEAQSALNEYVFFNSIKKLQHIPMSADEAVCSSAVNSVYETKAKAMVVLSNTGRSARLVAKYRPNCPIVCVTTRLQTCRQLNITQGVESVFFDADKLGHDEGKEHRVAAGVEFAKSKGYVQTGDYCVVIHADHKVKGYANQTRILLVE
#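 Purified LmPK (0.1 nM) with 0.5 mM PEP and 0.1 mM ADP in imidazole buffer pH 7.2 with MgCl2/KCl, 1 h at room temperature. ATP formed was read by luciferase luminescence and normalized to no-enzyme and uninhibited controls.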
# Cycloheximide cs: Cycloheximide Counterscreen for Small Molecule Inhibitors of Shiga Toxin; cell reporter, cycloheximide protein synthesis inhibition counterscreen; 300,000 tested, 12% active; AID 2314, 2010; max response, %; in the data active means max response mostly above about 13%, no sharp cut-off; inactive means mostly below about 14%; further: read at 38.3 µM for the half of the compounds with a filed dose
# Shiga inhibitor: A qHTS for Small Molecule Inhibitors of Shiga Toxin | Vero cells, Shiga toxin protein synthesis inhibition reporter | inhibition, % at 38.7 µM | 290,000 tested, 9.2% active | AID 2315, 2010; in the data active means inhibition mostly above about 28%, no sharp cut-off; inactive means mostly below about 43%
# Pf growth 48h: Primary qHTS for delayed death inhibitors of the malarial parasite plastid, 48 hour incubation; P. falciparum luciferase growth in erythrocytes, 48 h; Potency, µM (series often up to 28.7 µM), hits mostly inhibitors; 310,000 tested, 5.9% active; AID 504832, 2011
#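 Luminescence readout; reporter = integrated firefly luciferase in P. falciparum. RBC culture at 2% hematocrit, 0.1% parasitemia final, 37 C/5% CO2; decreased signal taken as growth inhibition.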
# Numbers stand for hits; n = inactive; u = inconclusive; x = not tested or not shown; [ ] = another dose, or the depositor's remark. In the library only some 22% were active in any assay of this set; here they are far more common. Unless noted, the call rests on the fitted dose curve; in most records, active means well fitted inhibition curve with a large enough effect; inconclusive means small, poorly fitted or top-dose-only effect, or another doubt; inactive means no such curve, though single readings can be large or run the other way.
SMILES,Pf growth 96h,LmPK inh,Cycloheximide cs,Shiga inhibitor,Pf growth 48h
CC(=O)Nc1cc2nn(-c3ccccc3)nc2cc1Cl,n,n,26.1,64.0,n
Cc1ccc(-c2noc(CCCC(=O)N3CCOCC3)n2)cc1,n,n,n,n,n
FC(F)(F)COc1nc(N/N=C/c2cccnc2)nc(N2CCCCC2c2ccccn2)n1 (configuration not stated),9.3µM,n,n,n,12µM
CCc1cc(CNC(=O)C2CCC(=O)N(Cc3cccc(F)c3)C2)on1 (configuration not stated),11.7µM,n,n,n,n
CC(=O)N/C(=C/c1ccc2c(c1)OCO2)C(=O)NCc1ccccc1,n,n,n,n,n
CCOC(=O)Cc1cc(-c2ccc(OC)cc2)nc2ccc3ccccc3c12,n,n,n,n,n
Cc1ccccc1NC(=O)COc1ccc(Br)cc1C,u,n,41.1,54.4,n
O=C(O)C(Cc1c[nH]c2ccccc12)N1C(=O)C2C3c4ccccc4C(c4ccccc43)[C@@H]2C1=O (some centres not stated),u,n,n,n,n
Cc1cc(C)c2c(c1)/C(=N/NC(=O)c1cc(C)oc1C)CCC2,n,n,36,n,u
COc1ccccc1N1CCN(C(=O)c2cc(-c3ccc(F)cc3)[nH]c2C)CC1,n,n,n,n,13µM
Cc1ccc(S(=O)(=O)c2c(C)cc(C)[nH]c2=O)c(C)c1,n,n,n,n,n[0.00184 µM]
CC(=O)c1c(C)[nH]c(C(=O)NCCN2CCC(C)CC2)c1C,12µM,n,n,n,n
CN(C(=O)c1cccnc1)c1nnc(-c2ccccn2)s1,n,n,51,n,n
COC(=O)c1ccc(Nc2c([N+](=O)[O-])ccc3nonc23)cc1,u,n,n,n,n
COc1cc(OC)cc(C(=O)NCc2ccc3c(c2)cc(C)n3C)c1,9.28µM,n,n,n,n
CN(C)/C=C/C(=O)c1cnc(-c2ccc(Cl)cc2)s1,n,n,51,97,n
O=C(C/C=N/OCc1c(Cl)cccc1Cl)c1ccccc1,u,n,37.0,n,u
COCC(=O)N/N=C\c1ccc(OC/C=C/c2ccccc2)c(OC)c1,n,n,n,n,4.7µM
Cc1ccccc1-n1c(-c2ccncc2)n[nH]c1=S,x,31.6µM,n,n,n
O=C(Nc1nnc(-c2ccccc2)o1)c1ccc(Cl)cc1,u,n,n,n,u
Cc1[nH]c2c(C)cccc2c1CCNS(=O)(=O)c1cccc([N+](=O)[O-])c1,n,n,n,n,n
CCOCCCn1c(SCC(=O)Nc2ccc3[nH]c(=O)[nH]c3c2)nc2ccccc2c1=O,n,x,x,x,n
CC(C)(C)c1ccc(S(=O)(=O)N2CCCC2C(=O)NC2=NCCS2)cc1 (configuration not stated),u,n,n,n,u
COc1ccc(S(=O)(=O)N2CCC(C(=O)NCCCc3ccccc3)CC2)cc1,n,n,n,n,n
COc1ccc(C(CNC(=O)c2oc3ccc(Br)cc3c2C)N2CCCCC2)cc1 (configuration not stated),n,n,n,n,u
SMILES,Pf growth 96h,LmPK inh,Cycloheximide cs,Shiga inhibitor,Pf growth 48h
CCOC(=O)C1=C(c2ccccc2)NC(SCC(=O)Nc2ccc(C)cc2)=C(C#N)C1c1ccco1 (configuration not stated),x,n,n,n,u
OC(COCc1ccccc1)Cn1cnc2ccccc21 (configuration not stated),n,n,n,n,n
COC(=O)Cc1[nH]n(-c2nc3ccccc3s2)c(=O)c1C(C)=Nc1ccc(Cl)cc1,n,n,38.8,70.3,n
Cc1occc1-c1nnc(SCC(=O)NCCc2ccccc2)n1C(C)c1ccccc1 (configuration not stated),8.3µM,n,n,n,u
O=C(Nc1ccc2c(c1)C(=O)NC2=O)c1cccc(Cl)c1,n,n,n,n,n
Cn1c(SCC(=O)N2CCN(c3ccccc3)CC2)nnc1-c1ccncc1,12µM,n,n,n,n
O=C(Nc1ccc(C(=O)N2CCC(N3CCOCC3)CC2)cc1)c1ccc(Br)o1,n,x,x,x,n
COC(=O)C1=CN(c2cc(C)cc(C)c2)C=C(C(=O)OC)C1c1cccc(F)c1,u,n,n,n,11.7µM
CC(O)[C@@]1(O)CC[C@H]2[C@@H]3CC[C@H]4C[C@@H](O)CC[C@]4(C)C3=CC[C@@]21C (some centres not stated),n,x,x,x,u
CSc1ccccc1NC(=O)CN1CCN(c2ccccn2)CC1,8.3µM,n,n,n,7.4µM
O=C1N=C(N2CCCCC2)SC1=C1CCCC1,n,n,26.1,45.3,x
CCCC(=O)c1ccc(N2CCN(C(=O)c3ccccc3)CC2)c(F)c1,n,n,n,n,n
COc1ccc(C(C)=O)cc1COc1ccc(-n2cnnn2)cc1,x,n,n,n,n
